Consider 39 compounds from PubChem BioAssay (EPA / NIEHS).

Broadly, the AC50 is the midpoint of the concentration-response curve, whichever way the signal moves.

SMILES strings stand for the structures. Some structures have more than one record in an assay (separate samples or runs), and their calls can disagree. Active and inactive are the calls of the source. The calls were made as follows: active = hit-call score of the fitted dose curve at least 0.9, where 1 is the maximum; inactive = score below 0.9.

The nature of this test: ATG_FoxO_CIS: Attagene CIS-FACTORIAL HepG2 Assay for human Forkhead box O (FoxO) (AID 2282943). The conditions noted are these: HepG2 Attagene cis-reporter, FoxO element, mRNA; actives raise or lower the signal. How it is done: ATG_CIS is a cell-based, multiplexed-readout assay that uses HepG2, a human liver cell line, with measurements taken at 24 hours after chemical dosing in a 24-well plate.ATG_FoxO_CIS is one of 52 assay component(s) measured or calculated from the ATG_CIS assay. It is designed to make measurements of mRNA induction, a form of inducible reporter, as detected with fluorescence intensity signals by Reverse transcription polymerase chain reaction (RT-PCR) and Capillary electrophoresis technology.Data from the assay component ATG_FoxO_CIS was analyzed into 1 assay endpoint. This assay endpoint, ATG_FoxO_CIS, was analyzed with bidirectional fitting relative to DMSO as the negative control and baseline of activity. Using a type of inducible reporter, measures of mRNA for gain or loss-of-signal activity can be used to understand the reporter gene at the transcription factor-level as they relate to the gene FOXO1 and FOXO3. Furthermore, this assay endpoint can be referred to as a primary readout, because this assay has produced multiple assay endpoints where this one serves a reporter gene function. To generalize the intended target to other relatable targets, this assay endpoint is annotated to the dna binding intended target family, where the subfamily is forkhead box protein.
Human liver HepG2 cells are transiently transfected with multiple reporter transcription units (MRTUs) in 6-well plates using FuGene 6 reagent (Roche; 3 ml FuGene/1 mg DNA). The MRTU constructs are regulated by a cis-regulating element (promoter). […] A major difference between the CIS and TRANS system is that in CIS activities of endogenous TFs are measured, whereas the TRANS assay evaluates changes in activities of exogenous, chimeric NR-Gal4 proteins. […] At the end of 24 hour incubation, total RNA was isolated using TriZol reagent (Invitrogen). The isolated RNA is then reverse-transcribed using oligo(dT) primer and Mo-MLV reverse transcriptase (Invitrogen) with DNAse I (Ambion) treatment for 30 min. The one-tenth of the produced cDNA was amplified by PCR using Taq DNA polymerase (Invitrogen) and two reporter sequence-specific primers. The PCR products were fluorescently labeled by primer extension with 6-arboxyfluorescein (6-FAM) 5'-labeled reporter sequence-specific primer (2 min at 95 C, 20 s at 68 C and 10 min at 72 C) and these products were digested with 5U of HpaI (New England Biolabs) for 2h at 37 C. The fragments were purified using Qiaquick PCR columns (Qiagen), analyzed on an ABI 3130xL genetic analyzer (Applied Biosystems) with peak positions identified by using a set of X-rhodamine (ROX)-labeled MapMarker1000 molecular weight standards (BioVentures). The raw capillary electrophoresis data was processed using Attagraph software (Attagene).
On to `O=c1ccc2ccccc2o1`, for which the compound was classed as inactive. On the same count and under the same terms, with `Cc1cc2c(cc1C(F)(F)F)N(C(=O)Nc1ccc(Oc3cccnc3C)nc1)CC2` the entry was “inactive”. The same measure, in the same setting: next, `O=C(OCCCCCCOC(=O)c1ccccc1)c1ccccc1`: “inactive”. On the same count and under the same terms, with `CCCCOC(=O)c1ccc(O)cc1` the entry was “inactive”; with `CCN(Cc1cccnc1)C(=O)c1cccc(Cl)c1[C@]1(C)C(=O)N(Cc2ccc(OC)cc2OC)c2ccc(Cl)cc21`, “inactive”. `Clc1ccccc1C(c1ccccc1)(c1ccccc1)n1ccnc1`: the call was inactive. On the same count and under the same terms, next, `Cc1ncc(CO)c(CO)c1O`: “inactive”; `O=C1O[C@H]([C@@H](O)CO)C(O)=C1O`: “inactive”; `CO[C@H]1/C=C/O[C@@]2(C)Oc3c(C)c(O)c4c(O)c(c(/C=N/N5CCN(C)CC5)c(O)c4c3C2=O)NC(=O)/C(C)=C\C=C\[C@H](C)[C@H](O)[C@@H](C)[C@@H](O)[C@@H](C)[C@H](OC(C)=O)[C@@H]1C`: “inactive”.

On to `CCCCCCCCCC(=O)O`, for which the compound was classed as inactive. The same measure, in the same setting: next, `CCCCCCCCOC(=O)c1cc(O)c(O)c(O)c1`: “inactive”; `O=C(O)c1ccccc1-n1cc(C(=O)O)c(=O)c2cc(Nc3c(F)cc(F)cc3Cl)c(Cl)cc21`: “inactive”. Still for that read-out and setting: with `O=C(O)Cn1c(=O)n(Cc2ccc(Br)cc2F)c(=O)c2ccc(Cl)cc21` the entry was “inactive”. For `COCC(C)OCC(C)OCC(C)O` (stereo not given), the compound was classed as inactive. With `Cc1occc1C(=O)Nc1ccc(C(=O)N2CCC(F)(F)/C(=C\C(=O)N3CCC(N4CCCCC4)CC3)c3ccccc32)cc1`, the result was inactive. As for `Cc1ccc2oc(CN(Cc3ccccc3)C(=O)Nc3c(F)cc(F)cc3F)c(-c3ccc(Cl)cc3)c2c1`, the result was inactive.

As to `CN(C[C@@H](CC[N+]12CCC(C3CCCCC3)(CC1)CC2)c1ccc(Cl)c(Cl)c1)C(=O)c1cc(C(F)(F)F)cc(C(F)(F)F)c1`, the compound was called inactive. Still for that read-out and setting: with `O=C=NCCCCCCN=C=O` the entry was “inactive”; with `CC/C(=C(/CC)c1ccc(O)cc1)c1ccc(O)cc1`, “inactive”. `NCc1cccc(C2CCN(C(=O)c3ccc(C#Cc4ccccc4F)o3)CC2)c1`: the compound was called inactive.

For the compound `CCCCCc1ccc(N)cc1`, the compound was called inactive. Same read-out and setting: next, `CCCCCCCCCCCC[N+](C)(C)C`: “inactive”; `O=c1[nH]sc2ccccc12`: “inactive”. Same read-out and setting: next, `OCCO`: “inactive”. On to `CC(C)(c1cc(Br)c(O)c(Br)c1)c1cc(Br)c(O)c(Br)c1`, for which the AC50 is 58 µM (active) and the result was inactive.

Consider `Cc1cn([C@H]2C[C@H](N=[N+]=[N-])[C@@H](CO)O2)c(=O)[nH]c1=O`, for which the call was inactive. On the same count and under the same terms, with `CCCCCCCC[Si](OCC)(OCC)OCC` the entry was “inactive”. Still for that read-out and setting: with `Oc1ccc2ccccc2c1` the entry was “inactive”. Same read-out and setting: next, `COc1cccc([C@H](O)C2CCN(CCc3ccc(F)cc3)CC2)c1OC`: “inactive”; `Cc1c2ccccc2c(C)c2c1ccc1ccccc12`: “inactive”. On to `CC1=CC(=O)/C(=C(/C)O)C(=O)O1`, for which the call was inactive. Take `CCCCCCCCN(C)CCCCCCCC`: the result was inactive.

On to `COc1ccc2cc(S(=O)(=O)N[C@H](CC(=O)N[C@H](Cc3ccc(CN4[C@H](C)CCC[C@@H]4C)cc3)C(=O)N(C)C(C)C)c3ccc4c(c3)OCO4)ccc2c1`, for which the outcome was inactive.

Consider `CCN(Cc1cccc(S(=O)(=O)O)c1)c1ccc(C(=C2C=CC(=[N+](CC)Cc3cccc(S(=O)(=O)O)c3)C=C2)c2ccccc2S(=O)(=O)[O-])cc1`, for which the compound was classed as inactive. Still for that read-out and setting: with `Oc1ccccc1` the entry was “inactive”. Same read-out and setting: next, `CCN(CC)C(=O)c1cc(S(=O)(=O)Cc2ccccc2)c(N2CCC(c3ccccc3)CC2)cc1N(CC)CCN(C)C`: “inactive”. Same read-out and setting: with `O=C(O)Cc1cc(I)c(Oc2ccc(O)c(I)c2)c(I)c1` the entry was “inactive”; with `O=c1c(-c2ccc(O)cc2)coc2cc(O)cc(O)c12`, “inactive”. Regarding `CC(=O)N1CCN(c2ccc(OC[C@H]3CO[C@](Cn4ccnc4)(c4ccc(Cl)cc4Cl)O3)cc2)CC1`, the compound was classed as inactive.
